Of roughly 7,900 targets only a part is listed; those with a hit were picked by preference. About 0.6% of all pairs of compound and target were hits.
Tests used:
Experiment in all cases: log2 fold change, soluble protein after heating vs DMSO (PISA); higher = thermal stabilisation; K562 cells, 10 uM, 30 min; active = over 0.2 and 3.5 SD of the protein, either way, in both replicates (recomputed)
saracatinib = compound: CN1CCN(CCOc2cc(OC3CCOCC3)c3c(Nc4c(Cl)ccc5c4OCO5)ncnc3c2)CC1 [saracatinib]
Outline: (§1)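 Soluble protein was defined as the supernatant after 21,000xg for 90 min. It came from K562 cells at 2×10^6 cells/mL given 10 μM compound for 30 min, heated in aliquots for 3 min across 48°C-58°C, pooled, and extracted in PBS with 0.5% NP-40 at 4°C, and was quantified by TMTpro 16plex LC-MS/MS with equalised channel sums. Thermal stability against control samples, from duplicates, is reported as log2 fold change.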

sotrastaurin = compound: CN1CCN(c2nc(C3=C(c4c[nH]c5ccccc45)C(=O)NC3=O)c3ccccc3n2)CC1 [sotrastaurin]
Outline: as §1

alvocidib = compound: CN1CC[C@H](c2c(O)cc(O)c3c(=O)cc(-c4ccccc4Cl)oc23)[C@H](O)C1 [alvocidib]
Outline: as §1

Tubastatin A = compound: CN1CCc2c(c3ccccc3n2Cc2ccc(C(=O)NO)cc2)C1 [Tubastatin A]
Outline: as §1

[1] = compound: CNC(=O)C1=CC=CC=C1NC2=NC(=NC=C2Cl)NC3=C(C=C(C=C3)N4CCOCC4)OC
Outline: as §1

defactinib = compound: CNC(=O)c1ccc(Nc2ncc(C(F)(F)F)c(NCc3nccnc3N(C)S(C)(=O)=O)n2)cc1 [defactinib]
Outline: as §1

rucaparib = compound: CNCc1ccc(-c2[nH]c3cc(F)cc4c3c2CCNC4=O)cc1 [rucaparib]
Outline: as §1

[2] = compound: CNc1nc(-c2ccc3c(N)n[nH]c3c2)cc(N2C[C@@H](C(=O)NC3CCCCC3)CC[C@H]2C)n1
Outline: as §1

encorafenib = compound: COC(=O)N[C@@H](C)CNc1nccc(-c2cn(C(C)C)nc2-c2cc(Cl)cc(NS(C)(=O)=O)c2F)n1 [encorafenib]
Outline: as §1

[3] = compound: COC(=O)[C@H](CCSC)NC(=O)C1=C(C=C(C=C1)NC[C@H](CS)N)C2=CC=CC=C2
Outline: as §1

Measured: log2 fold change

HEATR3 (UniProt Q7Z4Q2)
inactive: saracatinib -0.045 | sotrastaurin -0.167 | alvocidib -0.128 | Tubastatin A 0.109 | [1] -0.054 | defactinib -0.048 | rucaparib 0.081 | [2] -0.006 | encorafenib -0.028 | [3] -0.006

HNRNPH2 (UniProt P55795)
UniProt P55795, sequence (P55795 whole entry, looked up): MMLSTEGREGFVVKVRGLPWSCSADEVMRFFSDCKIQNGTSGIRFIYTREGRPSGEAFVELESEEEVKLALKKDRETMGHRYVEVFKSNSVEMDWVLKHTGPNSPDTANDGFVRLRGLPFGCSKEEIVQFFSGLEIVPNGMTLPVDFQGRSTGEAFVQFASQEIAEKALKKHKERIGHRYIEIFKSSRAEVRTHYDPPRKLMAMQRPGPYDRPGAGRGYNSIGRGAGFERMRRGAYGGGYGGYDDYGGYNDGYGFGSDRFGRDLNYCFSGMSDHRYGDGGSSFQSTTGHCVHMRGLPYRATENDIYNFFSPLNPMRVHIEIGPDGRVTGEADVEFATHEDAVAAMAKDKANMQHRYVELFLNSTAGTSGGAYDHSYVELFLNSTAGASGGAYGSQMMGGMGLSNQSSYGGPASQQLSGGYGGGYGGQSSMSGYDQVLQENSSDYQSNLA
inactive: saracatinib -0.065 | sotrastaurin -0.081 | alvocidib -0.106 | Tubastatin A 0.101 | [1] -0.079 | defactinib -0.173 | rucaparib 0.002 | [2] -0.001 | encorafenib 0.02 | [3] -0.068

IFI30 (UniProt P13284)
inactive: saracatinib 0.224 | sotrastaurin 0.063 | alvocidib -0.003 | Tubastatin A -0.028 | [1] -0.02 | defactinib -0.048 | rucaparib 0.006 | [2] 0.144 | encorafenib 0.009 | [3] 0.042

IDH3A (UniProt P50213)
inactive: saracatinib -0.004 | sotrastaurin 0.008 | alvocidib -0.056 | Tubastatin A -0.058 | [1] -0.026 | defactinib -0.023 | rucaparib -0.031 | [2] -0.026 | encorafenib -0.01 | [3] 0.002

GLUD1 (UniProt P00367)
UniProt P00367, sequence (P00367 whole entry, looked up): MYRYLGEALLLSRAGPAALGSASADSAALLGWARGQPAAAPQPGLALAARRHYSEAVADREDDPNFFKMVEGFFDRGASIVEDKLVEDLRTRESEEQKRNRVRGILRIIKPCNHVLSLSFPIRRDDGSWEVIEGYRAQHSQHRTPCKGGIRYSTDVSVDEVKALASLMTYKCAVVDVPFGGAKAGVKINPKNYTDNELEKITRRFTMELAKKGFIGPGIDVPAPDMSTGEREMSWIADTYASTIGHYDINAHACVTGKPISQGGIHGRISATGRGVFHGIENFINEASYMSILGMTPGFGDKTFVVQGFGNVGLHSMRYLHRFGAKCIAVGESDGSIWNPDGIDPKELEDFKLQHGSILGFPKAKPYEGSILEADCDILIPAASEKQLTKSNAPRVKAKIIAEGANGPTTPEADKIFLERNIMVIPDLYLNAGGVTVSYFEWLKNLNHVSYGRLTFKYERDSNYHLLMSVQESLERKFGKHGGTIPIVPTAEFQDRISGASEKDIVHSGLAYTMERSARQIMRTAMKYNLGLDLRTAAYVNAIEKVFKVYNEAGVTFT
inactive: saracatinib 0.161 | sotrastaurin 0.14 | alvocidib -0.002 | Tubastatin A -0.04 | [1] 0.096 | defactinib 0.041 | rucaparib -0.099 | [2] 0.089 | encorafenib -0.056 | [3] 0.002

HTATIP2 isoform 3 (UniProt Q9BUP3)
inactive: saracatinib -0.016 | sotrastaurin 0.023 | alvocidib -0.113 | Tubastatin A -0.009 | [1] -0.001 | defactinib -0.065 | rucaparib 0.023 | [2] 0.022 | encorafenib 0.01 | [3] -0.016

HIST2H3A (UniProt Q71DI3)
inactive: saracatinib -0.196 | sotrastaurin 0.063 | alvocidib 0.165 | Tubastatin A 0.17 | [1] -0.166 | defactinib 0.339 | rucaparib 0.306 | [2] 0.185 | encorafenib -0.063 | [3] 0.093

GPKOW (UniProt Q92917)
inactive: saracatinib -0.03 | sotrastaurin -0.031 | alvocidib -0.188 | Tubastatin A 0.033 | [1] -0.107 | defactinib -0.178 | rucaparib -0.036 | [2] 0.069 | encorafenib 0.034 | [3] -0.032

GNS (UniProt P15586)
UniProt P15586, sequence (P15586 whole entry, looked up): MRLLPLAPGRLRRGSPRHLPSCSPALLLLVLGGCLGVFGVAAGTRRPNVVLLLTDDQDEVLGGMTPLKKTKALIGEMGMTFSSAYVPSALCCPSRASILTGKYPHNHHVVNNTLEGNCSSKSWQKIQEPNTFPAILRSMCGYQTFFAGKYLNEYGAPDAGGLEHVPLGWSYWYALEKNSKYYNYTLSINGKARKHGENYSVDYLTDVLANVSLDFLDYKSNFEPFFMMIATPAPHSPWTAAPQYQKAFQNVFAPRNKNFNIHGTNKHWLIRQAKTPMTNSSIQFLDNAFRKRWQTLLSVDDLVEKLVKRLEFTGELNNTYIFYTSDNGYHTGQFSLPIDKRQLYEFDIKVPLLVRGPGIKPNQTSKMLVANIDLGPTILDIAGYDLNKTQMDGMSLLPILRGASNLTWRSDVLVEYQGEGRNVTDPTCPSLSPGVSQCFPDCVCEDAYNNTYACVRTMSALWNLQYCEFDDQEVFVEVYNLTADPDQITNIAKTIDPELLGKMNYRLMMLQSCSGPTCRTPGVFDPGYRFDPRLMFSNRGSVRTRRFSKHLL
inactive: saracatinib 0.014 | sotrastaurin 0.041 | alvocidib -0.022 | Tubastatin A -0.012 | [1] -0.007 | defactinib -0.011 | rucaparib 0 | [2] -0.034 | encorafenib 0.009 | [3] -0.009

GNB2 (UniProt P62879)
inactive: saracatinib -0.033 | sotrastaurin 0.019 | alvocidib 0.001 | Tubastatin A 0.015 | [1] -0.002 | defactinib -0.028 | rucaparib -0.004 | [2] 0.039 | encorafenib 0.005 | [3] -0.065

GNAS (UniProt Q5JWF2)
inactive: saracatinib -0.023 | sotrastaurin 0.036 | alvocidib 0.025 | Tubastatin A 0.011 | [1] -0.004 | defactinib 0.012 | rucaparib 0.029 | [2] 0.069 | encorafenib 0.021 | [3] -0.041

GLA (UniProt P06280)
inactive: saracatinib 0.056 | sotrastaurin -0.027 | alvocidib -0.008 | Tubastatin A -0.027 | [1] -0.02 | defactinib 0.008 | rucaparib 0.04 | [2] -0.043 | encorafenib -0.022 | [3] 0.059

GGA2 (UniProt Q9UJY4)
inactive: saracatinib -0.054 | sotrastaurin 0.053 | alvocidib -0.034 | Tubastatin A -0.088 | [1] -0.025 | defactinib 0.025 | rucaparib -0.064 | [2] -0.054 | encorafenib 0.068 | [3] 0.122

HOOK3 (UniProt Q86VS8)
UniProt Q86VS8, sequence (Q86VS8 whole entry, looked up): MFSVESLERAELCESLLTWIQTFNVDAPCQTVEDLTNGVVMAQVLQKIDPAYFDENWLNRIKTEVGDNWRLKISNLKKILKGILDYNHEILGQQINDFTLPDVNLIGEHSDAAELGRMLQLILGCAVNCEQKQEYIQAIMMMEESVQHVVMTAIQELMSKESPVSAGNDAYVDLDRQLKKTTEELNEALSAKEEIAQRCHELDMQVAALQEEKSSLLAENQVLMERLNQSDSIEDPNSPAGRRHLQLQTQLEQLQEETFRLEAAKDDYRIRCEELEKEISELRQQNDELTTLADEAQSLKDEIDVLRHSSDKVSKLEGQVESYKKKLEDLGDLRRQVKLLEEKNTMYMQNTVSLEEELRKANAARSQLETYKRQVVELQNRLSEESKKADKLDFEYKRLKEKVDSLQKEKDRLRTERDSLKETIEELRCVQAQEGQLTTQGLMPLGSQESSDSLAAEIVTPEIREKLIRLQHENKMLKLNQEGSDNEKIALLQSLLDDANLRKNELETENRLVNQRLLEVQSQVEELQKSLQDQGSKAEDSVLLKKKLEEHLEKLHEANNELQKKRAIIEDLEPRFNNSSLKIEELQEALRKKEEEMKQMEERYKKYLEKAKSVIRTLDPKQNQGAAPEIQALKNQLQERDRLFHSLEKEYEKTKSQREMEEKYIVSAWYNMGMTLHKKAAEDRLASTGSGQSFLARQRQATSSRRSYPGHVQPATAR
inactive: saracatinib -0.016 | sotrastaurin -0.166 | alvocidib 0.003 | Tubastatin A -0.019 | [1] 0.013 | defactinib -0.005 | rucaparib -0.063 | [2] -0.008 | encorafenib 0.022 | [3] -0.007

GBA2 (UniProt Q9HCG7)
UniProt Q9HCG7, sequence (Q9HCG7 whole entry, looked up): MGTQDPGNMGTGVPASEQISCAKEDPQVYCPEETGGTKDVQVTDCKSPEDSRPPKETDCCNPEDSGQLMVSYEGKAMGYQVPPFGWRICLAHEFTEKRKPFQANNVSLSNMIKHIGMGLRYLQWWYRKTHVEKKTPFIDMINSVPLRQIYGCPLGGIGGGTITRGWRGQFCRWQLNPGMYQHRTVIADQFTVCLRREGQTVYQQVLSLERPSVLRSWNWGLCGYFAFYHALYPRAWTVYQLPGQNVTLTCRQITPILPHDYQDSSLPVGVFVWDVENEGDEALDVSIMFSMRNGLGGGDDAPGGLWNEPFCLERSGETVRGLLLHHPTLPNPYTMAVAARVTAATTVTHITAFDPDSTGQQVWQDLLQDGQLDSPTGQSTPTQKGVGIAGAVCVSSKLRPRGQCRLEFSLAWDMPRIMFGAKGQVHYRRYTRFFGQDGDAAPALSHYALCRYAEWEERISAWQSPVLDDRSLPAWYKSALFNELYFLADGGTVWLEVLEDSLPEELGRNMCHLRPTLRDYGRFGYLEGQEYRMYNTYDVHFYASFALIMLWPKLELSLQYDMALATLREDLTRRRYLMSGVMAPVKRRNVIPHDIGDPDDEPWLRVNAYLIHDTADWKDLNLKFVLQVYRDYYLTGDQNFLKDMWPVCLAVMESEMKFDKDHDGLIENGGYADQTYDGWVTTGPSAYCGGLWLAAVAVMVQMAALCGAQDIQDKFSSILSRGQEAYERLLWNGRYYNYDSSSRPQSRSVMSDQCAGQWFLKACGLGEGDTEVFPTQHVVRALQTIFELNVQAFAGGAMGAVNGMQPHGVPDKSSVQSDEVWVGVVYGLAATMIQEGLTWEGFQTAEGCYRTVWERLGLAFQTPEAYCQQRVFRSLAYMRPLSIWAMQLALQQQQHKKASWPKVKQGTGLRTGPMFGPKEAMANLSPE
inactive: saracatinib -0.046 | sotrastaurin -0.026 | alvocidib -0.063 | Tubastatin A -0.03 | [1] -0.012 | defactinib -0.07 | rucaparib -0.266 | [2] 0.11 | encorafenib 0.084 | [3] 0.071

FDPS (UniProt P14324)
inactive: saracatinib -0.151 | sotrastaurin -0.041 | alvocidib -0.057 | Tubastatin A 0.062 | [1] -0.097 | defactinib -0.032 | rucaparib -0.112 | [2] 0.237 | encorafenib 0.137 | [3] -0.118

HECTD1 (UniProt Q9ULT8)
inactive: saracatinib -0.184 | sotrastaurin -0.066 | alvocidib 0.111 | Tubastatin A 0.071 | [1] 0.033 | defactinib -0.026 | rucaparib 0.056 | [2] -0.001 | encorafenib -0.154 | [3] -0.018

GCSH (UniProt P23434)
inactive: saracatinib -0.024 | sotrastaurin 0.057 | alvocidib 0.009 | Tubastatin A -0.017 | [1] 0.021 | defactinib -0.01 | rucaparib -0.012 | [2] -0.004 | encorafenib -0.028 | [3] -0.008

GSR (UniProt P00390)
UniProt P00390, sequence (P00390 whole entry, looked up): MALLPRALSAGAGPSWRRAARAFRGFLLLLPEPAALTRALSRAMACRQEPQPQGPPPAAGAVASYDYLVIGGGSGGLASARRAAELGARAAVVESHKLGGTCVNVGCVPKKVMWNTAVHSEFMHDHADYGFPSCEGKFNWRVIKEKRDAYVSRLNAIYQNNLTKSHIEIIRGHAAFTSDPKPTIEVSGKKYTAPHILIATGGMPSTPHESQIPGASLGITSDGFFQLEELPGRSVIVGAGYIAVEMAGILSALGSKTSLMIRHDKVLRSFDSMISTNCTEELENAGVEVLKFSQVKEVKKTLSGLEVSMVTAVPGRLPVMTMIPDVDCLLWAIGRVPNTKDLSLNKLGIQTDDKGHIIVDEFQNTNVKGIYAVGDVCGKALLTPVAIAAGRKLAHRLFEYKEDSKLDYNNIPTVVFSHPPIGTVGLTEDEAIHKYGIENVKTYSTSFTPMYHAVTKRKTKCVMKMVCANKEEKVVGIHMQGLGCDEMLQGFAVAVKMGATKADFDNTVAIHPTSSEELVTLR
inactive: saracatinib -0.021 | sotrastaurin 0.048 | alvocidib 0 | Tubastatin A 0.008 | [1] -0.006 | defactinib -0.016 | rucaparib -0.025 | [2] -0.021 | encorafenib -0.02 | [3] 0.002

GSTO1 (UniProt P78417)
inactive: saracatinib 0.027 | sotrastaurin 0.094 | alvocidib -0.016 | Tubastatin A -0.021 | [1] -0.034 | defactinib 0.001 | rucaparib -0.09 | [2] -0.004 | encorafenib 0.001 | [3] 0

FKBP7 (UniProt Q9Y680)
inactive: saracatinib 0.073 | sotrastaurin 0.056 | alvocidib 0 | Tubastatin A -0.026 | [1] 0.008 | defactinib -0.032 | rucaparib 0.01 | [2] 0.031 | encorafenib 0.044 | [3] 0.036

HPCAL1 (UniProt P37235)
inactive: saracatinib 0.011 | sotrastaurin 0.017 | alvocidib -0.004 | Tubastatin A -0.085 | [1] 0.048 | defactinib -0.008 | rucaparib 0.013 | [2] -0.107 | encorafenib -0.014 | [3] -0.025

FOXO3 (UniProt O43524)
inactive: saracatinib -0.017 | sotrastaurin 0.004 | alvocidib -0.124 | Tubastatin A 0.051 | [1] -0.167 | defactinib -0.037 | rucaparib -0.077 | [2] -0.208 | encorafenib 0.16 | [3] 0.021

HBQ1 (UniProt P09105)
inactive: saracatinib -0.029 | sotrastaurin 0.007 | alvocidib -0.034 | Tubastatin A -0.011 | [1] -0.013 | defactinib -0.009 | rucaparib -0.027 | [2] 0.008 | encorafenib -0.007 | [3] 0.028

HIKESHI (UniProt Q53FT3)
inactive: saracatinib 0.03 | sotrastaurin 0.043 | alvocidib -0.068 | Tubastatin A -0.01 | [1] 0.046 | defactinib -0.038 | rucaparib 0.029 | [2] -0.003 | encorafenib 0.024 | [3] 0.028

HIC2 (UniProt Q96JB3)
UniProt Q96JB3, sequence (Q96JB3 whole entry, looked up): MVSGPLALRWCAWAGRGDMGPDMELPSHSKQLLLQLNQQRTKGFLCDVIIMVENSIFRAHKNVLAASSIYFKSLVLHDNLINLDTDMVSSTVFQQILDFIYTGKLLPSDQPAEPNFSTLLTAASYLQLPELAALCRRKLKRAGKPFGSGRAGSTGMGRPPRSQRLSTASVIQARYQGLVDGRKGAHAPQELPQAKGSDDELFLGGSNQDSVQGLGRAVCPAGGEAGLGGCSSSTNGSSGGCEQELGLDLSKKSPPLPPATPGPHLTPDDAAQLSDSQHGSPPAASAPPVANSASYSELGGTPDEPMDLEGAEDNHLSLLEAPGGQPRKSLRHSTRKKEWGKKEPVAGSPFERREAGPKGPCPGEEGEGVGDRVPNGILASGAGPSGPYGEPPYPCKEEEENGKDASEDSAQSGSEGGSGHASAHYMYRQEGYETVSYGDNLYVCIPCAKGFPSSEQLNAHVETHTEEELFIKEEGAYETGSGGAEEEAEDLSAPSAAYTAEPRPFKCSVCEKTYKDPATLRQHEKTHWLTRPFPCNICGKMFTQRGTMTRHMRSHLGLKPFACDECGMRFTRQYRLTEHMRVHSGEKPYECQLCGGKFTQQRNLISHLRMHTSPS
inactive: saracatinib -0.152 | sotrastaurin -0.236 | alvocidib 0.033 | Tubastatin A -0.034 | [1] -0.011 | defactinib -0.008 | rucaparib 0.142 | [2] -0.019 | encorafenib 0.045 | [3] 0.089

HDGFL2 (UniProt Q7Z4V5)
inactive: saracatinib 0.01 | sotrastaurin 0.119 | alvocidib 0.007 | Tubastatin A 0.013 | [1] -0.061 | defactinib -0.07 | rucaparib -0.051 | [2] -0.058 | encorafenib -0.016 | [3] 0.036

GLS isoform 3 (UniProt O94925)
UniProt O94925, sequence (O94925 whole entry, looked up): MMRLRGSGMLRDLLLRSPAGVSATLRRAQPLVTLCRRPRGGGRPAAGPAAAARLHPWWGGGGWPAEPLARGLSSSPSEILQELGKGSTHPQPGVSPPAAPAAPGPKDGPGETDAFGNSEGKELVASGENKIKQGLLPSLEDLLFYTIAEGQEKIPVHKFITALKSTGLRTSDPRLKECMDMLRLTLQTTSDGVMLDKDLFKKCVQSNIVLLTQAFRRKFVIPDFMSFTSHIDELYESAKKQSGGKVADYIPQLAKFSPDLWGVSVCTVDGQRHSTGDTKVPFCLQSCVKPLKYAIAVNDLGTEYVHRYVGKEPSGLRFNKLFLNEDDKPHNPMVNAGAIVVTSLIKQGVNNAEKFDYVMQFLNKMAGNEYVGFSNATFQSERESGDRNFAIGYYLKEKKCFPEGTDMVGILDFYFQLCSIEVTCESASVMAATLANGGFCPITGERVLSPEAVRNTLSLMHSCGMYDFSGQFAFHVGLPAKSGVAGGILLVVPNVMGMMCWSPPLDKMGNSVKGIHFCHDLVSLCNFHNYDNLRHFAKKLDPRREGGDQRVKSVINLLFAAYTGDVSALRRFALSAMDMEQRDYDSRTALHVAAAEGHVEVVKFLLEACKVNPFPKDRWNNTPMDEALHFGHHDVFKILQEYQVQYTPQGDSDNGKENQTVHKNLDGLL
inactive: saracatinib -0.025 | sotrastaurin -0.027 | alvocidib -0.246 | Tubastatin A 0.14 | [1] -0.025 | defactinib -0.139 | rucaparib -0.045 | [2] -0.063 | encorafenib 0.039 | [3] 0

GOLPH3 (UniProt Q9H4A6)
inactive: saracatinib -0.016 | sotrastaurin -0.046 | alvocidib -0.081 | Tubastatin A 0.028 | [1] 0.022 | defactinib -0.064 | rucaparib -0.064 | [2] 0.013 | encorafenib 0.047 | [3] -0.044

GAK (UniProt O14976)
inactive: saracatinib 1.06 | sotrastaurin -0.066 | alvocidib 1.14 | Tubastatin A 0.011 | [1] 1.11 | defactinib 0.658 | rucaparib 0.237 | [2] 0.402 | encorafenib -0.17 | [3] -0.266

Source: the supplement of paper PMC10849652
